DUX4 inh = blocks DUX4-driven transcriptional activation; activity change, negative = inhibition, % (no concentration beside the values); 0.8% of 37,000 active; AID 1224904; 293T-iDUX4 ZSCAN4-Gaussia luciferase reporter, 24 h; active compounds read low;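 active = mean inhibition of at least 10% in the main channel, exceeding the control channel by a set limit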;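 also: 0% = median of neutral control wells and -100% = median of positive control wells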
Starred values were filed as active, the others as inactive; ! = a repeat was not active. This is one part of a sample in which hits are shown more often than they occur.

SMILES | DUX4 inh
C[C@H](CO)N1C[C@H](C)[C@@H](CN(C)Cc2ccc3c(c2)OCO3)OCc2ccccc2-c2ccccc2C1=O | 8.3
C/C=C/c1ccc([C@@H]2[C@@H](CO)N3CCCCN(S(=O)(=O)c4cccc(C)c4)C[C@H]23)cc1 | -16.8*
O=C(Nc1ccccc1)N1CCCCN2[C@H](CO)[C@H](c3ccc(-c4ccncc4)cc3)[C@H]2C1 | -3.3
CN(C)C(=O)C[C@H]1CC[C@@H]2[C@@H](COc3ccc(NS(=O)(=O)c4cccc(F)c4)cc3C(=O)N2C)O1 | 3.5
COc1ccc2c3c(n(C)c2c1)[C@@H](CO)N(C(=O)c1ccccc1)CC31CN(C(C)=O)C1 | 11.5
COc1ccccc1CN(C)C[C@H]1OCc2ccccc2-c2c(n(C)c3ccccc23)C(=O)N([C@H](C)CO)C[C@H]1C | -2.8
C[C@H]1CCCCO[C@@H](CN(C)Cc2ccc(C(=O)Nc3ccccc3N)cc2)[C@@H](C)CN([C@@H](C)CO)C(=O)c2cc(N(C)C)ccc2O1 | 0.7
CCCC(=O)N1CC2(CCN(C(=O)C3CCC3)CC2)c2c(n(C)c3cc(OC)ccc23)[C@@H]1CO | 16.4
COc1ccc2c3c([nH]c2c1)[C@H](CO)N(C(=O)c1ccncc1)CC31CCN(C)CC1 | 7.7
COc1cccc(C#Cc2ccc3c(c2)[C@H]2[C@H](CCN2S(=O)(=O)c2ccc(C)cc2)[C@H](CO)N3)c1 | 11.6
C[C@H]1CN([C@@H](C)CO)C(=O)c2c(c3ccccc3n2C)-c2ccccc2CO[C@@H]1CN(C)C(=O)c1ccc(F)cc1 | -32.2*
C[C@H]1CN([C@@H](C)CO)C(=O)CCCn2nncc2CO[C@@H]1CN(C)C(=O)Nc1ccc(F)cc1 | -1.5
COc1ccc2c3c([nH]c2c1)[C@H](CO)N(Cc1ccncc1)CC31CN(C(=O)c2cccnc2)C1 | 14.3
O=C1NCCOCn2nncc2CC[C@H]1Cc1ccc(Cl)cc1 | 0.0
CCCC(=O)N1CC2(C1)CN(Cc1ccc(Cl)cc1)[C@@H](CO)c1[nH]c3cc(OC)ccc3c12 | -85.0*
C[C@H](NC(=O)[C@H]1N[C@H]2c3ccc(C4=CCCC4)c(=O)n3C[C@H]2[C@@H]1CO)c1ccccc1 | 0.1
COCC(=O)Nc1ccc2c(c1)C(=O)N(C)C[C@H](OC)[C@@H](C)CN(Cc1cncnc1)[C@H](C)CO2 | 6.4
COc1ccccc1CN1CC2(C1)[C@@H](c1ccccc1)[C@@H](CO)N2Cc1ccccc1 | -54.8*
N#Cc1cccc(-c2ccc(C3[C@@H]4CN(C(=O)C5CCCCC5)C[C@H]3N4)cc2)c1 (stereo partly drawn) | -52.4*!
COc1ccc2c3c([nH]c2c1)[C@H](CO)N(Cc1ccccc1F)CC31CCN(S(C)(=O)=O)CC1 | 9.9
CNC(=O)C[C@@H]1CC[C@H]2[C@@H](COC[C@H](O)CN2Cc2ccncc2)O1 | 5.7
CN1[C@@H]2c3ccc(-c4ccccc4F)c(=O)n3C[C@H]1[C@H](CO)[C@H]2C(=O)NCc1ccccn1 | -6.1
Cc1cccc(NC(=O)C[C@H]2CC[C@H]3[C@@H](COc4ccc(NC(=O)NC(C)C)cc4C(=O)N3C)O2)c1 | 0.8
C[C@@H]1CN([C@@H](C)CO)C(=O)CCCn2cc(nn2)CO[C@@H]1CN(C)C(=O)Nc1ccc2c(c1)OCO2 | 5.7
C[C@@H]1CN([C@H](C)CO)C(=O)c2c(c3ccccc3n2C)-c2ccccc2CO[C@H]1CN(C)Cc1ccc(C(=O)O)cc1 | 5.6
SMILES | DUX4 inh
CN(C)C(=O)c1cccc(-c2ccc(C3[C@@H]4CN(C(=O)Nc5ccccc5F)C[C@H]3N4)cc2)c1 (stereo partly drawn) | 2.7
CC(C)CC#Cc1ccc([C@H]2[C@H](CO)N3CCCCN(S(=O)(=O)Cc4ccccc4)C[C@@H]23)cc1 | 2.1
COc1ccccc1CNC(=O)C[C@@H]1C[C@@H]2c3cc(NC(=O)Nc4ccc(C(F)(F)F)cc4)ccc3O[C@@H]2[C@@H](CO)O1 | 3.1
Cc1ccccc1S(=O)(=O)N1CCCCN2[C@H](C1)[C@@H](c1ccc(-c3cccc(F)c3)cc1)[C@@H]2CO | 7.5
O=C(CN1CCOCC1)N1CC[C@H]2[C@H](CO)Nc3ccc(-c4ccccc4)cc3[C@H]21 | 24.0
C[C@@H]1CN([C@@H](C)CO)C(=O)c2cccc(NS(=O)(=O)c3cn(C)cn3)c2O[C@@H]1CN(C)C(=O)Nc1ccc(F)cc1 | 1.4
C[C@@H]1CN([C@@H](C)CO)C(=O)c2c(c3ccccc3n2C)-c2ccccc2CO[C@H]1CN(C)Cc1ccc(-c2ccccc2)cc1 | -2.3
Cc1cccc(-c2ccc([C@@H]3[C@@H](CO)N4CCCCN(CCC(F)(F)F)C[C@H]34)cc2)c1 | 14.3
CC(C)[C@@H](C)NC(=O)N(C)C[C@@H]1OCc2ccccc2-c2c(n(C)c3ccccc23)C(=O)N([C@H](C)CO)C[C@H]1C | 6.1
C[C@@H]1CN([C@H](C)CO)C(=O)c2ccccc2-c2ccccc2CO[C@@H]1CN(C)Cc1ccc(C(=O)O)cc1 | 3.1
COc1ccccc1C#Cc1ccc2c(c1)[C@@H]1[C@@H](CCN1C(=O)c1ccc(F)cc1)[C@H](CO)N2 | -6.7
CCCN1[C@H](C(=O)OC)[C@@H](CO)[C@@H]2Cn3c(ccc(-c4cncnc4)c3=O)[C@@H]21 | 3.8
COc1ccc2c3c([nH]c2c1)[C@H](CO)N(Cc1cccc(Cl)c1)CC31CCN(C(C)=O)CC1 | -66.6*
Fc1ccccc1-c1ccc(C2[C@@H]3CN(Cc4ccccn4)C[C@H]2N3)cc1 (stereo partly drawn) | -22.2*!
Cn1cnc(S(=O)(=O)N2C[C@@H](O)COC[C@H]3O[C@@H](CC(=O)NCc4cc(F)cc(F)c4)CC[C@@H]32)c1 | 2.2
COc1ccc2c3c(n(C)c2c1)[C@H](CO)NCC31CCN(C(=O)Nc2ccc(F)cc2F)CC1 | 10.2
O=C(NC1CCCC1)N1CC2(C1)[C@@H](c1ccccc1)[C@@H](CO)N2CC1CC1 | 12.6
C[C@H](O)C#Cc1ccc2c(c1)O[C@H](CN(C)Cc1ccc(-c3ccccc3)cc1)[C@@H](C)CN([C@@H](C)CO)S2(=O)=O | -1.5
COc1cccc(NC(=O)N[C@@H]2C=C[C@H](CC(=O)N3CCOCC3)O[C@H]2CO)c1 | -0.7

Assay outcomes as filed in PubChem BioAssay.
